Luciferase inh = blocks Photinus pyralis firefly luciferase activity; Potency, µM (highest dose often 57.1 µM), inactives show at the top dose activity change, negative = inhibition, hits mostly inhibitors; actives 2.2% (n = 72,000); purified firefly luciferase, luminescence, 8 min; further: nearly all actives have a fitted effect of over 40% in size
Target sequence (P08659 whole entry, looked up): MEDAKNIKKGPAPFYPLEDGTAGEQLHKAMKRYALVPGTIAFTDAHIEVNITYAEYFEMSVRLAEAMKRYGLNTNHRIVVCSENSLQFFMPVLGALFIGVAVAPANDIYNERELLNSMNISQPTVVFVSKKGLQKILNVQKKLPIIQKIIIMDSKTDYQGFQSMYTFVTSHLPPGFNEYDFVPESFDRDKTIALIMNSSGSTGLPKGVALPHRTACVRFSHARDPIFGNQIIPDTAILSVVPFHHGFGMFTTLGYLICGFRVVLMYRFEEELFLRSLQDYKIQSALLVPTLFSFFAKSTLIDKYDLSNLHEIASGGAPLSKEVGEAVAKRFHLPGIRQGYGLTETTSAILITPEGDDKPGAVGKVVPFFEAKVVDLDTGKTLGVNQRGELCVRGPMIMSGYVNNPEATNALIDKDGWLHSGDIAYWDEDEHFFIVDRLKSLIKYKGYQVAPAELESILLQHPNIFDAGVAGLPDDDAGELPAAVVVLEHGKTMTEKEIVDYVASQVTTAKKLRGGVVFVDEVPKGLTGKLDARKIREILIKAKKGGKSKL
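Inhibition of light generation by firefly luciferase from ATP and luciferin was profiled with concentration-response curves per sample, ATP held at 10 uM within the enzyme's linear range. Plates were read by luminescence after an 8-minute ambient incubation.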
Tau filament bind = binds recombinant human tau filaments; Potency, µM (series often up to 57.1 µM), without a hit: at the highest dose activity change, negative = inhibition; actives 2% (n = 71,000); AID 596; P10636; recombinant tau filaments, thioflavin S fluorescence, 15 h; filaments grown with octadecylsulfate alongside compound;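 further: actives lower thioflavin S fluorescence by blocking filaments or displacing dye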
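Tau 2 uM in ThS buffer dispensed; compound added; 60 uM ODS added (finals 1 uM tau, 30 uM ODS); 15 h 37 C; fluor ex450/em510.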
Hsp90 Hop PPI = changes Hsp90-Hop TPR2A binding signal, up or down; AlphaScreen TPR2A-His6 binding biotin-Hsp90 C-terminal peptide; Potency, µM (top dose mostly 57 µM), without a hit: at the highest dose activity change, negative = inhibition; actives 0.44% (n = 71,000); AID 595; active means well fitted curve in either direction with a large enough effect; inconclusive means small, poorly fitted or top-dose-only effect, or another doubt
ERK AVP inh = inhibitors of vasopressin-stimulated ERK signaling pathway; HEK293-V1b, vasopressin-stimulated pERK AlphaScreen; Potency, µM (titrated, usually from 57.5 µM), without a hit: at the highest dose activity, negative = inhibition, usual class: inhibitors; actives 0.99% (n = 72,000); AID 995; further: nearly all actives have a fitted effect of over 55% in size
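HEK293 cells stably expressing V1b receptor, preincubated 30 min at 37 °C with compound, then stimulated 5 min with 25 nM vasopressin. Phospho-ERK by AlphaScreen SureFire after 5 h RT; normalized to DMSO and vasopressin; AC50 by Hill fit.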
ALOX15 inhib = inhibitors of human 15-lipoxygenase (ALOX15); P16050; purified 15hLO-1, xylenol orange hydroperoxide absorbance; actives 1.4% (n = 74,000); Potency, µM (titrated, usually from 57.1 µM), for the others: at the highest dose activity change, negative = inhibition, hits mostly inhibitors; further: nearly all actives have a fitted effect of over 55% in size
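Inhibition is scored from a chromogenic endpoint. After 15 min enzyme-compound contact, arachidonic acid (50 uM final) reacts 6 min with 40 nM 15hLO-1 at room temperature, then Fe-XO reagent is added for 30 min and absorbance ratio recorded.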
Bst PK mod = modulators of Bacillus stearothermophilus pyruvate kinase; purified pyruvate kinase, luminescence ATP production; ribose 5-phosphate activator present at AC10; Potency, µM; actives 1.2% (n = 51,000); in the data active means potency below about 11 µM; inconclusive means mostly about 12 µM to 25 µM;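 the screen sought inhibitors and activators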;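 further: scaled between full activation by ribose 5 phosphate and full inhibition by luteolin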
* hit, by the source's call; ! = not confirmed by another sample; [ ] = remark or other dose. Only some compounds are listed: those with a hit (about 6.1% of all), similar ones and a draw of the others. Unless noted, the call rests on the fitted dose curve; in most records, active means well fitted curve in the direction sought with a large enough effect; inconclusive means small, poorly fitted or top-dose-only effect, or another doubt; inactive means no such curve, though single readings can be large; an effect the other way counts as inactive or inconclusive. Unless noted, on the % scale 0 is the no-effect control and ±100 the full control effect; potency means the concentration at half of the fitted maximal effect.

Screening Cc1cc(NC(=O)c2cnn3c(C(F)(F)F)cc(-c4ccccc4)nc23)no1 returned Luciferase inh 0.9%, Tau filament bind 3.16µM*, Hsp90 Hop PPI -4.3%, ERK AVP inh inconclusive, ALOX15 inhib -3.7% and Bst PK mod >57.
Screening Cc1cc(NC(=O)c2cnn3c(C(F)F)cc(-c4ccccc4)nc23)no1 returned Luciferase inh 2.6%, Tau filament bind inconclusive, Hsp90 Hop PPI 0.2%, ERK AVP inh inconclusive, ALOX15 inhib -2.2% and Bst PK mod >57.
COc1ccc(OC)c(S(=O)(=O)n2ccnc2)c1 was read as Luciferase inh 2.5%, Tau filament bind -8.0%, Hsp90 Hop PPI -0.6% and ALOX15 inhib 0.8%.
COc1ccc(-c2cc(C(=O)O)c(C)o2)cc1OC was read as Luciferase inh inconclusive, Tau filament bind 1.6%, Hsp90 Hop PPI -6.9%, ERK AVP inh inconclusive and ALOX15 inhib 4.0%.
`Oc1c(Cl)cc(Cl)c(Cl)c1Cl` gave Tau filament bind 0.8%, Hsp90 Hop PPI -1.8%, ERK AVP inh inconclusive and ALOX15 inhib -11.7%.
Screening Cn1c(NCc2c[nH]c3ccccc23)nc2ccccc21 returned Luciferase inh 25.1µM*, Tau filament bind 45.0%, Hsp90 Hop PPI -5.3%, ERK AVP inh inconclusive and ALOX15 inhib -3.4%.
Screening O=C(NC1CCCCC1)c1cnn2c(C(F)(F)F)cc(-c3ccco3)nc12 returned Luciferase inh -1.4%, Tau filament bind 10µM*, Hsp90 Hop PPI -3.7%, ERK AVP inh -2.5%, ALOX15 inhib 25.1µM* and Bst PK mod >57.
Screening COc1ccc(C2=Nn3c(nnc3-c3ccccc3OC)SC2)cc1OC returned Luciferase inh 1.9%, Tau filament bind -7.0%, Hsp90 Hop PPI -4.3%, ERK AVP inh 5.01µM*, ALOX15 inhib 10.1% and Bst PK mod >57.
O=C(Nc1nc(-c2ccc(S(=O)(=O)N3CCCC3)cc2)cs1)c1cccs1 was read as Luciferase inh -1.5%, Tau filament bind 83.7%, Hsp90 Hop PPI -1.6%, ERK AVP inh 15.8µM*, ALOX15 inhib -13.8% and Bst PK mod >57.
`COc1ccc(-c2csc3nc(C)n(-n4cccc4)c(=O)c23)cc1OC` gave Luciferase inh 1.3%, Tau filament bind 5.0%, Hsp90 Hop PPI -5.3%, ERK AVP inh -28.8% and ALOX15 inhib 5.5%.
NS(=O)(=O)c1nc(S(=O)(=O)O)c2[nH]cnc2n1 was read as Luciferase inh -1.3%[11.4 µM], Tau filament bind -1.3%[11.4 µM], Hsp90 Hop PPI -2.5%[11 µM], ERK AVP inh -5.7%[11.5 µM] and ALOX15 inhib -12.3%[11.4 µM].
For Cc1ccc(N2CCN(C(=S)c3ccc(N(C)C)cc3)CC2)cc1 the results were Luciferase inh -6.0%, Tau filament bind 12.6µM*, Hsp90 Hop PPI inconclusive, ERK AVP inh 19.6%, ALOX15 inhib inconclusive and Bst PK mod >57.
For N#Cc1c(N)n[nH]c1-c1cc2c([nH]1)CCCC2 the results were Luciferase inh -5.1%, Tau filament bind -1.7%, Hsp90 Hop PPI -12.2%, ERK AVP inh -20.6%, ALOX15 inhib -28.0% and Bst PK mod 6.28*.
For COc1cccc2c(=O)n(CC(=O)N3CCCc4ccccc43)ccc12 the results were Luciferase inh -0.8%, Tau filament bind 12.6µM*, Hsp90 Hop PPI -10.1% and ALOX15 inhib -5.8%.
`O=C(c1cccc(F)c1)N1CCC[C@@]2(CCN(Cc3nccs3)C2)C1` gave Luciferase inh 1.8%[11.4 µM], Tau filament bind 4.2%, Hsp90 Hop PPI 1.2%, ERK AVP inh 17.8% and ALOX15 inhib -3.7%.
Screening O=C(c1ccc2c3c(cccc13)CC2)N1CCN(c2ncccn2)CC1 returned Luciferase inh 0.6%, Tau filament bind 6.5%, Hsp90 Hop PPI -2.6%, ERK AVP inh inconclusive, ALOX15 inhib -25.1% and Bst PK mod 6.05*.
Screening CCOC(=O)c1n[nH]c2ccccc12 returned Luciferase inh 1.5%[25.5 µM] and Bst PK mod >25.6.
`CN(C)CCNc1c2c(c(C#N)c3nc4ccccc4n13)CCCC2` gave Luciferase inh -1.0%, Tau filament bind 12.9%, Hsp90 Hop PPI -4.3%, ERK AVP inh 11.9%, ALOX15 inhib 0.6% and Bst PK mod >57.
COc1ccc(C(c2sc3ncnn3c2O)N2CC(C)OC(C)C2)cc1OC (stereo not given) was read as Luciferase inh 12.6µM*, Tau filament bind 1.0%, Hsp90 Hop PPI -4.4% and ALOX15 inhib 4.9%.
Screening COc1ccccc1CCn1c(=O)c(-c2ccc(Cl)cc2)nc2cncnc21 returned Luciferase inh 1.5%[11.4 µM], Tau filament bind 12.6µM*, Hsp90 Hop PPI -2.5%, ERK AVP inh inconclusive and ALOX15 inhib -11.8%.
For C=C1CC[C@H]2C(C)(C)[C@H](O)CC[C@]2(C)[C@@H]1COc1ccc2ccc(=O)oc2c1 the results were Luciferase inh 0.5%[11.4 µM], Tau filament bind inconclusive and Hsp90 Hop PPI -2.0%.
`COCCn1nnnc1CN(Cc1cc2cc(OC)c(OC)cc2[nH]c1=O)C1CCCC1` gave Luciferase inh -1.3%, Tau filament bind inactive, Hsp90 Hop PPI -4.2%, ERK AVP inh -10.9%, ALOX15 inhib inconclusive and Bst PK mod >57.
Screening CCOC(=O)c1sc(-c2ccc(OC)cc2)cc1N returned Luciferase inh 12.6µM*, Tau filament bind 3.8%, Hsp90 Hop PPI 9.7%, ERK AVP inh 2.0%, ALOX15 inhib -6.6% and Bst PK mod inactive.
CCO[C@H](c1cc(OC)cc([N+](=O)[O-])c1OC)[C@H](C)/C=C\CC(=O)OC was read as Luciferase inh 3.1%[11.4 µM], ERK AVP inh 3.8%[11.5 µM] and ALOX15 inhib 7.0%[11.4 µM].
Screening Cn1cccc1C(=O)N1CCC2(CCCN(c3ncccn3)C2)CC1 returned Luciferase inh 2.1%[11.4 µM], Tau filament bind -13.9%, Hsp90 Hop PPI 0.4%, ERK AVP inh -7.9% and ALOX15 inhib -9.9%.
NCCSc1nc(-c2ccccc2)c(-c2ccccc2)o1 was read as Luciferase inh 0.3%[11.4 µM], Tau filament bind 1.9%[11.4 µM], Hsp90 Hop PPI -0.7%[11 µM], ERK AVP inh 0.4%[11.5 µM] and ALOX15 inhib -2.5%[11.4 µM].
For CCOC(=O)c1ccccc1NC(=O)CSc1ncc(C(=O)OCC)c(N)n1 the results were Luciferase inh 5.7%, Tau filament bind 4.8%, Hsp90 Hop PPI 6.3%, ERK AVP inh 21.7%, ALOX15 inhib -17.1% and Bst PK mod >57.
Screening Cc1c2ccccc2c(C)c2c1ccc1ccccc12 returned Tau filament bind 5.1%, Hsp90 Hop PPI 31.6µM*, ERK AVP inh 58.2% and ALOX15 inhib -12.1%.
`O=C(c1ccccc1)[C@@H]1O[C@H]1c1ccc(-c2ccccc2)cc1` gave Luciferase inh -11.8%, Tau filament bind inconclusive, Hsp90 Hop PPI -5.7%, ERK AVP inh 5.0% and ALOX15 inhib 4.8%[25.6 µM].
COc1ccc(CNc2ncnc3ccc(-c4ccc(N(C)C)cc4)cc23)c(OC)c1 was read as Luciferase inh 0.8%[2.29 µM], Tau filament bind 2.51µM*, Hsp90 Hop PPI inconclusive, ERK AVP inh -12.3% and ALOX15 inhib inconclusive.

Source: PubChem
